The subject of test [1] is Staphylococcus aureus MW2 delta-mecA (mecA-). Briefly: normalized GFP fluorescence (growth of mecA- strain) (fraction of control range); higher = more growth of mecA- strain. As to conditions: compound concentration: 150 uM; cefoxitin: subinhibitory; fluorescent label: GFP. A digest of the protocol:
(§1)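 Pre-induced S. aureus MW2 cells with the gene (DsRed) and without it (GFP) were mixed 1:1 in LB holding a subinhibitory antibiotic dose set daily and grown on 150 μM compound (1.5% DMSO) in 1536-well plates, single replicate, for 20 h at 37 °C. DsRed (540/590) and GFP (485/520) readings were scaled per plate between single-strain control medians. Plates with high untreated ratios and rows with DsRed/GFP >10 were excluded.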

The test system of test [2] is Staphylococcus aureus MW2 (mecA+). The test can be described thus: normalized DsRed fluorescence (growth of mecA+ strain) (fraction of control range); higher = more growth of mecA+ strain. Conditions: compound concentration: 150 uM; cefoxitin: subinhibitory; fluorescent label: DsRed. A digest of the protocol:
as §1

Structures can show the parent of a compound that is named as a salt.

As to `c1ccc(CC2=NCCN2)cc1`, the “normalized GFP fluorescence” value in test [1] came out at 0.234. Further, the “normalized DsRed fluorescence” value in test [2] came to 0.835.
Taken in the same sequence, the figures for `CN(C)C(=O)COC(=O)Cc1ccc(OC(=O)c2ccc(NC(=N)N)cc2)cc1` [Camostat Mesilate (FOY-305)] were 0.0607 and 0.818.
On the same counts, the results for `CC(C)c1nc(CN(C)C(=O)N[C@H](C(=O)N[C@@H](Cc2ccccc2)C[C@H](O)[C@H](Cc2ccccc2)NC(=O)OCc2cncs2)C(C)C)cs1` [Ritonavir] are 0.0352 and 1.01.
With `COC(=O)C1=C(C)NC(C)=C(C(=O)OCCN(C)Cc2ccccc2)C1c1cccc([N+](=O)[O-])c1` (stereo unspecified), the “normalized GFP fluorescence” value in test [1] was -0.00636. In addition, the “normalized DsRed fluorescence” value in test [2] was 1.02.
On the same counts, the results for `COc1cc(CNC(=O)CCCC/C=C/C(C)C)ccc1O` are 0.0346 and 0.539.
For `O=C1CN(/N=C/c2ccc([N+](=O)[O-])o2)C(=O)N1`, the “normalized GFP fluorescence” value in test [1] came to 0.0054. In addition, the “normalized DsRed fluorescence” value in test [2] was 0.0533.
As to `O=C1CCc2ccc(OCCCCN3CCN(c4cccc(Cl)c4Cl)CC3)cc2N1`, the “normalized GFP fluorescence” value in test [1] is 0.0969. For the same compound, the “normalized DsRed fluorescence” value in test [2] is 0.824.
Taken in the same sequence, the figures for `OC(CCN1CCCC1)(c1ccccc1)C1CCCCC1` (stereo unspecified) were 0.159 and 1.7.
Regarding `Cc1ccc(C(=O)Nc2ccc(S(=O)(=O)O)c3cc(S(=O)(=O)O)cc(S(=O)(=O)O)c23)cc1NC(=O)c1cccc(NC(=O)Nc2cccc(C(=O)Nc3cc(C(=O)Nc4ccc(S(=O)(=O)O)c5cc(S(=O)(=O)O)cc(S(=O)(=O)O)c45)ccc3C)c2)c1`, the “normalized GFP fluorescence” value in test [1] amounted to 0.319. Moreover, the “normalized DsRed fluorescence” value in test [2] worked out at 0.63.
Taken in the same sequence, the figures for `CO[C@@]1(NC(=O)CSCC#N)C(=O)N2C(C(=O)O)=C(CSc3nnnn3C)CS[C@@H]21` were 0.268 and 0.711.
Taken in the same sequence, the figures for `C[C@]12C=CC(=O)C=C1CC[C@@H]1[C@@H]2C(=O)C[C@@]2(C)[C@H]1CC[C@]2(O)C(=O)CO` were 0.371 and 0.647.
Turning to `CC(C)(C)c1ccc(C(O)CCCN2CCC(C(O)(c3ccccc3)c3ccccc3)CC2)cc1` (stereo unspecified), the “normalized GFP fluorescence” value in test [1] worked out at 0.00757. For the same compound, in test [2], the “normalized DsRed fluorescence” value worked out at 0.056.
Taken in the same sequence, the figures for `Oc1ccc(O)cc1` were 0.379 and 0.882.
On the same counts, the results for `OC[C@H]1O[C@@H](O[C@@H]2[C@@H](CO)O[C@](O)(CO)[C@H]2O)[C@H](O)[C@@H](O)[C@H]1O` are 0.29 and 0.712.
As to `Cc1cn([C@H]2C=C[C@@H](CO)O2)c(=O)[nH]c1=O`, the “normalized GFP fluorescence” value in test [1] was 0.779. For the same compound, the “normalized DsRed fluorescence” value in test [2] is 0.601.
On the same counts, the results for `c1cnc2cc3c(cc2n1)[C@@H]1CNC[C@H]3C1` [Varenicline tartrate] are 0.504 and 0.508.
Taken in the same sequence, the figures for `CCOC(=O)O[C@]1(C(=O)COC(=O)CC)CC[C@H]2[C@@H]3CCC4=CC(=O)C=C[C@]4(C)[C@H]3[C@@H](O)C[C@@]21C` were 0.129 and 1.07.
For `CN[C@@H]1[C@H](O[C@H]2[C@H](O[C@H]3[C@H](O)[C@@H](O)[C@H](NC(=N)N)[C@@H](O)[C@@H]3NC(=N)N)O[C@@H](C)[C@]2(O)CO)O[C@@H](CO)[C@H](O)[C@H]1O`, the “normalized GFP fluorescence” value in test [1] was 0.292. Further, the “normalized DsRed fluorescence” value in test [2] was determined as 0.832.
With `CCC(C)n1ncn(-c2ccc(N3CCN(c4ccc(OCC5COC(Cn6cncn6)(c6ccc(Cl)cc6Cl)O5)cc4)CC3)cc2)c1=O` (stereo unspecified), the “normalized GFP fluorescence” value in test [1] turned out to be 0.389. For the same compound, in test [2], the “normalized DsRed fluorescence” value is 0.642.
As for `Cc1cccc(C)c1NC(=O)C1CCCCN1C` (stereo unspecified), the “normalized GFP fluorescence” value in test [1] worked out at 0.677. For the same compound, the “normalized DsRed fluorescence” value in test [2] was 0.7.
For `O.O.O.O.O=C([O-])CC(O)(CC(=O)[O-])C(=O)[O-].[Li+].[Li+].[Li+]`, the “normalized GFP fluorescence” value in test [1] came out at 0.18. The “normalized DsRed fluorescence” value in test [2] was 1.09.
Taken in the same sequence, the figures for `CC(C(=O)O)c1ccc(-c2ccccc2)c(F)c1` (stereo unspecified) were 0.201 and 0.435.
As for `CC1=C(CC(=O)O)c2cc(F)ccc2/C1=C\c1ccc([S+](C)[O-])cc1` (stereo unspecified), the “normalized GFP fluorescence” value in test [1] was determined as 0.33. Besides, in test [2], the “normalized DsRed fluorescence” value was determined as 0.476.
As for `CO/N=C(\C(=O)N[C@@H]1C(=O)N2C(C(=O)O)=C(C[N+]3(C)CCCC3)CS[C@H]12)c1csc(N)n1`, the “normalized GFP fluorescence” value in test [1] amounted to 0.0193. The “normalized DsRed fluorescence” value in test [2] amounted to 0.073.
For `CCCCCNC(=N)N/N=C/c1c[nH]c2ccc(OC)cc12`, the “normalized GFP fluorescence” value in test [1] was 0.0155. Moreover, the “normalized DsRed fluorescence” value in test [2] was 0.587.
As for `COc1cc2c(cc1OC)CC(=O)N(CCCN(C)C[C@H]1Cc3cc(OC)c(OC)cc31)CC2` [Ivabradine HCl (Procoralan)], the “normalized GFP fluorescence” value in test [1] stood at 0.478. Moreover, the “normalized DsRed fluorescence” value in test [2] worked out at 0.555.
For `CC(C(=O)O)c1cccc(C(=O)c2ccccc2)c1` (stereo unspecified), the “normalized GFP fluorescence” value in test [1] was found to be 0.247. In test [2], the “normalized DsRed fluorescence” value was 0.413.
Taken in the same sequence, the figures for `Nc1nc(=O)n([C@@H]2CS[C@H](CO)O2)cc1F` [Emtricitabine] were 0.4 and 0.622.
For the compound `O=C(CCCN1CC=C(n2c(=O)[nH]c3ccccc32)CC1)c1ccc(F)cc1`, the “normalized GFP fluorescence” value in test [1] was determined as 0.664. In test [2], the “normalized DsRed fluorescence” value worked out at 0.702.
As for `c1ccc([C@H]2CN3CCSC3=N2)cc1`, the “normalized GFP fluorescence” value in test [1] amounted to 0.522. The “normalized DsRed fluorescence” value in test [2] was found to be 0.535.
`C[N+](C)(C)CC(=O)O`: the “normalized GFP fluorescence” value in test [1] worked out at 0.229. Moreover, in test [2], the “normalized DsRed fluorescence” value turned out to be 0.899.
`COC(=O)N[C@H](C(=O)N1CCC[C@H]1c1ncc(-c2ccc(-c3ccc(-c4cnc([C@@H]5CCCN5C(=O)[C@@H](NC(=O)OC)C(C)C)[nH]4)cc3)cc2)[nH]1)C(C)C`: the “normalized GFP fluorescence” value in test [1] was 0.242. For the same compound, in test [2], the “normalized DsRed fluorescence” value was found to be 0.788.
Turning to `CNC[C@H](O)[C@@H](O)[C@H](O)[C@H](O)CO` [Meglumine], in test [1], the “normalized GFP fluorescence” value was determined as 0.21. Further, in test [2], the “normalized DsRed fluorescence” value came out at 0.823.

These data come from the supplement of paper PMC7695840.
